VP16 counter = counter-screen for ROR gamma inhibitors: Gal4-VP16 reporter; Drosophila S2 Gal4-VP16 UAS-luciferase, luminescence, 20 h; Potency, µM (titrated, usually from 53.6 µM), inactives show at the highest dose activity, negative = inhibition, most hits filed as inhibitors; 3.5% of 310,000 active; AID 2546;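 also: Gal4-VP16 expression switched on by copper sulfate through the metallothionein promoter; % is scaled to controls: 0 for no effect and ±100 for the full control effect; nearly all actives have a fitted effect of over 50% in size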
RORg inh = ROR gamma (mouse) transcription inhibition; P51450; Drosophila S2 Gal4-RORgamma UAS-luciferase reporter, 20 h; Potency, µM (top dose mostly 53.6 µM), for inactives: at the top dose activity change, negative = inhibition, most hits filed as inhibitors; 5.4% of 310,000 active; also: % is scaled to controls: 0 for no effect and ±100 for the full control effect; nearly all actives have a fitted effect of over 60% in size
Target sequence (P51450 whole entry, looked up, the tested form may be a part): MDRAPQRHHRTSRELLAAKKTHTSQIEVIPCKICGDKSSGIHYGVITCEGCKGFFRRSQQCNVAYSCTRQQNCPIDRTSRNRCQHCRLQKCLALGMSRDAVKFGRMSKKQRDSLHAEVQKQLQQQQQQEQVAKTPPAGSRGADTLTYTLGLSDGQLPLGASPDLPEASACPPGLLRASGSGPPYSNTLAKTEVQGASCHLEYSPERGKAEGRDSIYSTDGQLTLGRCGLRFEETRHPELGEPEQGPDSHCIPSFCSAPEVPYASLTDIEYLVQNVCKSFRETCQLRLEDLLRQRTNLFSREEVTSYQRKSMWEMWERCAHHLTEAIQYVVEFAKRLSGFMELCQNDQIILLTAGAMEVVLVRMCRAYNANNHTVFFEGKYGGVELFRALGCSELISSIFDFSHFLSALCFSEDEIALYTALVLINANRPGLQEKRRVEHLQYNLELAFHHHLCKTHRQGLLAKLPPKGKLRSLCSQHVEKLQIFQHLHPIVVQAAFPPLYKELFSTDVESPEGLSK
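Drosophila Schneider cells stably carrying a metallothionein-driven Gal4 DBD–ROR gamma fusion and a UAS-Photinus luciferase reporter were exposed to compound for 1 hr, then induced with copper sulfate (700 uM final) for 20 hr at ambient temperature before luminescence reading.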
GLP-1R agonist = agonists of human GLP-1 receptor | P43220 | Potency, µM (highest dose often 45.6 µM), without a hit: at the highest dose activation, hits mostly activators | HEK293 GLP-1R CRE-luciferase, luminescence, 4-6 h; cells express a hypersensitive GLP-1R form | 0.007% of 380,000 active; also: % of control where 0% means no effect
GLP-1R inv ag = inverse agonists of human GLP-1 receptor; 1.6% of 410,000 active; Potency, µM (top dose mostly 38.3 µM), for the others: at the top dose activity change, negative = inhibition, most hits filed as inhibitors; HEK293 GLP-1R CRE-luciferase, luminescence, 24 h; GLP-1R form is constitutively active; P43220; also: % is scaled to controls: 0 for no effect and ±100 for the full control effect; nearly all actives have a fitted effect of over 55% in size
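HEK293 cells stably co-expressing constitutively active GLP-1R and a cAMP-responsive luciferase reporter were seeded in DMEM with 10% Nu serum, given compounds after 12 h, and incubated 24 h at 37 deg C. Luminescence was then read.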
HEK293 tox = cytotoxicity counter-screen for GLP-1 receptor inverse agonists | HEK293 cAMP-luciferase reporter cells, luminescence, 24 h | 0.13% of 410,000 active | AID 624418 | Potency, µM (highest dose often 38.3 µM), for the others: at the top dose activity change, negative = inhibition, actives largely listed as inhibitors;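 also: loss of luciferase light is scored as toxicity; % is scaled to controls: 0 for no effect and ±100 for the full control effect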
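Compound-treated cells are incubated 24 hr at 37 deg C under 5% CO2 after a 12 hour attachment period, then luciferase detection reagent is added and luminescence is measured following 12 min at room temperature; lowered signal indicates toxicity.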
* hit, by the source's call; ? = inconclusive; . = no result shown; ! = not active in a repeat; [ ] = dose if it differs, or a comment. Sampled rows, rich in hits. Any-hit rate of the full collection: about 5.9%. Calls follow the shape of the dose curve; as a rule, active = well fitted curve in the direction sought with a large enough effect; inconclusive = small, poorly fitted or top-dose-only effect, or another doubt; inactive = no such curve, though single readings can be large; an effect the other way counts as inactive or inconclusive. Potency is read from the fitted curve at half-maximal effect.

SMILES	VP16 counter	RORg inh	GLP-1R agonist	GLP-1R inv ag	HEK293 tox
COc1cc2c(cc1OC)CN(c1nc(CN3CCOCC3)nc3sc4c(c13)CCCC4)CC2	?	14µM*	0%	?	-27%
Oc1ccc(/C=C/c2ccc3cccc(O)c3n2)cc1Br	18µM*	3.2µM*	1%	10µM*	202%
O=C(COc1ccc2ccccc2c1Br)N1CCCCC1	-8%	-27%	9%	10µM*	4%
Cc1ccc(-c2sc(-c3ccccc3)nc2CC(=O)Nc2ccccc2F)cc1	5µM*	?	0%	10%	2%
CC(C)c1ccc(NC(=S)NCc2ccc3c(c2)OCO3)cc1	?	13µM*	18%	?	?
Cc1ccc(NC(=S)NCCN(C2CCCCC2)C2CCCC2)cc1C	-1%[10 µM]	5µM*	6%	?	?
CCC1(c2ccccc2)NC(=O)NC1=O (stereo not drawn)	-14%	18%	.	.	.
CCN(c1ccccc1)S(=O)(=O)c1ccc(C(=O)Nc2nnc(C3CC3)o2)cc1	0.56µM*	0.25µM*	-2%	-11%	-9%
Brc1ccccc1/C=N/Nc1ccc2ccccc2n1	8.9µM*	0.32µM*	-2%	?	?
O=C(O)c1ccccc1NC(=O)c1cc2ccccc2oc1=O	?	13µM*	-1%	-13%	-12%
CC1CCN(CCCn2c(=S)[nH]c3c(sc4ccccc43)c2=O)CC1	-24%	11µM*	-3%	0%[7.66 µM]	-3%[7.66 µM]
c1cncc(-c2nc(NCCN3CCOCC3)c3ccccc3n2)c1	-1%	-14%	.	.	.
Cc1ccc(NC(=S)NCC(O)c2ccccc2)c(C)c1 (stereo not drawn)	4%	-78%	-2%	?	12%
CC(C)(C)c1cc(C(=O)NNc2cc(C(F)(F)F)ccc2Cl)n(Cc2ccccc2)n1	8.9µM*	?	3%	4µM*	-81%
Oc1ccc(/C=N/NC(=S)N/N=C/c2ccc(O)cc2)cc1	-2%	12%	7%	1%	?
Cc1ccc(NC(=S)N(CCN(C)C)C(C)c2ccco2)cc1C (stereo not drawn)	?	19%	-13%	?	-30%
CC(=O)N1c2ccccc2CC1C(=O)N1CCN(c2cc(Cl)ccc2C)CC1 (stereo not drawn)	.	.	.	?	6%
COc1cccc2c1OC(=O)CC2c1ccccc1C (stereo not drawn)	6%[96.6 µM]	-29%[96.6 µM]	.	.	.
O=C(NCc1ccccc1)NC1COc2ccccc2C1 (stereo not drawn)	.	.	.	-13%	16%
CCN1/C(=C2\SC(=S)N(Cc3ccccc3)C2=O)Sc2ccccc21	-2%	1%	-17%	4%	17%
CC(C)c1ccccc1NC(=S)NN(Cc1ccccc1)c1ccccc1	?	2.2µM*	-2%	?	?
CCCc1c(C(=O)OCC)nnc2c(-c3ccccc3)c(C)nn12	.	.	0%	13%	-2%
COCCNC(=O)Cn1nc(N2CCN(c3ccccc3OC)CC2)ccc1=O	.	.	.	9%	16%
C[C@@H]1CC[C@H]2C(=O)NC[C@@H](O)CN2[C@@H]1c1ccc(Br)cc1	0%[10 µM]	9%[10 µM]	.	.	.
CCOc1cc(NC(=S)Nc2cccc(C)c2)c(OCC)cc1NC(=O)CC(C)C	20µM*	6.3µM*	-2%	0%	-16%
SMILES	VP16 counter	RORg inh	GLP-1R agonist	GLP-1R inv ag	HEK293 tox
Cc1cccc(/C=C/c2onc(C)c2[N+](=O)[O-])n1	.	.	-1%	2.8µM*	?
COc1ccc(Cl)cc1NC(=O)c1nn(C)c2c1CS(=O)(=O)c1ccccc1-2	.	.	.	-1%	-4%
Cc1cccc(NC(=S)NC(=O)c2ccc(Br)o2)c1C	?	3.5µM*	12%	-25%	-15%
CCc1cc(-c2nc(N)ncc2-c2csc(C)n2)c(O)cc1OC	6%	21%	27%	6%	-25%
COc1ccc(S(=O)(=O)NCCc2sc(-c3cccnc3)nc2C)cc1OC	.	.	-2%	-2%	-5%
CN(C)c1ncc2nc(-c3cccs3)c(=O)n(C3CC3)c2n1	14%	2%	.	.	.
O=C(COC(=O)c1ccc([N+](=O)[O-])o1)Nc1ccc(F)cc1	.	.	-3%	14%	-19%
CC(C)(C)OC(=O)NCc1ccc(NC(=O)c2nc[nH]c2C(=O)N[C@@H](Cc2ccccc2)C(=O)OCc2ccccc2)cc1	?	7.1µM*	-10%	?	?
COc1ccc(NC(=O)COCc2cc(-c3cccs3)on2)cc1	.	.	.	-8%	0%
O=C(CSc1n[nH]c(-c2cccs2)n1)NCc1cccs1	2%	-5%	-9%	15%	-6%
O=C(NC(=S)Nc1ccccc1Cl)c1cncc(Br)c1	4.5µM*	2.5µM*	-3%	1%	?
CCOC(=O)c1c(C)oc2nc(C)nc(NCCCN3CCN(c4ccc(F)cc4)CC3)c12	.	.	.	5%	9%
Cc1ccc(NC(=S)Nc2cccc3ccccc23)cc1F	7.9µM*	11µM*	4%	?	?
Cc1ccc(S(=O)(=O)Nc2cc(C)cn(Cc3ccccc3)c2=O)cc1	14µM*	?	4%	?	-23%
O=C(Nc1ccccc1)N1CCCN(c2ccc(C(F)(F)F)cc2[N+](=O)[O-])CC1	?	?	3%	7.9µM*	0%
O=[N+]([O-])c1ccc2c(c1)S(=O)(=O)C=C2	?	0.63µM*	.	.	.
O=C(N/N=C/c1c(O)ccc2ccccc12)c1[nH]ncc1Br	4.5µM*	2.5µM*	3%	?	-4%
O=C(NC(=S)Nc1cccc(C(F)(F)F)c1)c1ccc2nonc2c1	10µM*	3.2µM*	0%	?	?
CCc1ccc(NC(=O)CSc2nccn2C2CCCC2)cc1	.	.	.	7%	2%
CC(C)CC(c1nnnn1Cc1cccs1)N1CCN(c2nc3ccccc3s2)CC1 (stereo not drawn)	0%	10µM*	-8%	?	-21%
O=C(O)c1cc(=O)c2cc(Cl)ccc2[nH]1	-5%	3%	.	.	.
O=C(c1cnn2ccccc12)N(Cc1ccco1)C1CCCC1	12%	-10%	18%	3.5µM*	?
O=c1[nH]c(/C=C/c2ccccc2Cl)nc2ccccc12	15%	-4%	-5%	1%	1%
COc1ccc(NC(=O)c2cn(CC(C)C)c(=O)c3cc(OC)c(OC)cc23)cc1Cl	.	.	2%	30%	13%
CC(=O)N(C1=C(Cl)C(=O)c2ccccc2C1=O)C1CCCCC1	11µM*	10µM*	-21%	?	7%
NC(=O)/N=N/C(N)=O	-2%	?	.	.	.
C=Cc1ccc(CN2C(=O)N(c3ccc(C)c(C)c3)S(=O)(=O)c3ccccc32)cc1	.	.	0%	?	-3%
CC(C)NC(=O)Nc1ccc2c(c1)C(=O)N([C@H](C)CO)C[C@H](C)[C@@H](CN(C)Cc1ccc(C(F)(F)F)cc1)OCCCC[C@H](C)O2	.	.	2%	10µM*	-27%

Bioassay records deposited in PubChem by National Center for Advancing Translational Sciences (NCATS).
